PLK1 PBD inh – qHTS for Inhibitors of PLK1-PDB (polo-like kinase 1 - polo-box domain): Primary Screen; Plk1 PBD binding of FITC phosphopeptide, fluorescence polarization; Potency, µM, for the others: max response, negative = inhibition, most hits filed as inhibitors; hit rate 2.8% among 360,000; note: series mostly up to about 57 µM; % is set by controls: 0 for no effect and ±100 for the full control effect; nearly all actives have a fitted effect of over 65% in size
G9a inh – qHTS Assay for Inhibitors of Histone Lysine Methyltransferase G9a; Histone-lysine N-methyltransferase EHMT2 (Homo sapiens), Q96KQ7; G9a H3K9 monomethylation, AlphaScreen, 2 h; Potency, µM (top dose mostly 102 µM), inactives show at the top dose activity, negative = inhibition, hits mostly inhibitors; hit rate 8.8% among 350,000; AID 504332, 2011; note: % is set by controls: 0 for no effect and ±100 for the full control effect; nearly all actives have a fitted effect of over 75% in size
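Enzyme 20 nM + cpd, 15 min RT; add b-H3K9 pep 500 nM / SAM 20 uM; 2 h RT; anti-H3K9me1 Ab 0.5 ug/mL + SA donor / anti-rabbit acceptor beads 20 ug/mL each, 10 min; AlphaScreen read.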
BAZ2B block – qHTS Assay for Inhibitors of BAZ2B | AID 504333, 2011 | AlphaScreen BAZ2B-H3K14Ac peptide displacement | hit rate 4.4% among 360,000 | Potency, µM (titrated, usually from 114 µM), for inactives: at the highest dose activity change, negative = inhibition, most hits filed as inhibitors; note: % is set by controls: 0 for no effect and ±100 for the full control effect; nearly all actives have a fitted effect of over 60% in size
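Complex of BAZ2B and biotin-H3K14Ac (50 nM apiece) forms over 30 min at RT, then faces library compounds up to 110 uM for another 30 min; AlphaScreen beads added, 20 min dark incubation, luminescence read.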
JMJD2A Tudor inh – qHTS Assay for Inhibitors of JMJD2A-Tudor Domain; Lysine-specific demethylase 4A (Homo sapiens), O75164; AlphaScreen JMJD2A-Tudor / H3K4me3 peptide binding; Potency, µM (top dose mostly 114 µM), for inactives: top-dose activity change, negative = inhibition, most hits filed as inhibitors; hit rate 4.4% among 390,000; note: % is set by controls: 0 for no effect and ±100 for the full control effect; nearly all actives have a fitted effect of over 50% in size
HP1b chromo inh – HTS for Inhibitors of HP1-beta Chromodomain Interactions with Methylated Histone Tails; hit rate 0.56% among 390,000; Potency, µM (titrated, usually from 114 µM), for inactives: at the highest dose activity change, negative = inhibition, most hits filed as inhibitors; Chromobox protein homolog 1 (Homo sapiens), P83916; AID 540317, 2011; AlphaScreen HP1-beta / biotin-H3K9me3 peptide binding; note: nearly all actives have a fitted effect of over 70% in size
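HP1-beta protein (50 nM final) preincubated 30 min at room temperature with biotinylated H3(1-18)K9me3 peptide (50 nM) in PBS pH 7.4, 0.01% Tween-20, then compound added for 30 min. AlphaScreen streptavidin donor/nickel chelate acceptor beads (10 ug/mL final), 30 min dark, luminescence read.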
Sfp PPTase inh – qHTS Assay for Inhibitors of Bacillus subtilis Sfp phosphopantetheinyl transferase (PPTase) | 4'-phosphopantetheinyl transferase ffp (Bacillus subtilis), Q9F4F7 | Biochemical Sfp PPTase activity, qHTS | Potency, µM, inactives show largest response in the series, negative = inhibition, usual class: inhibitors | hit rate 3.5% among 310,000;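 note: the enzyme is Sfp with the accession as filed and its product quenches rhodamine fluorescence; 0% = enzyme reaction without inhibitor and -100% = no enzyme wells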
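Step 1, compound plus 15 nM Sfp-PPTase, 15 min, room temperature. Step 2, add rhodamine-CoA (5 uM) and BHQ-2-YbbR (12.5 uM). Step 3, read 525/598 nm fluorescence at 0 and 30 min.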
Starred values were filed as active, the others as inactive; ? = inconclusive; . = not tested or not shown; [ ] = dose if it differs, or a comment. Only some compounds are listed: those with a hit (about 12% of all), similar ones and a draw of the others. Calls come from the whole dose curve; as a rule, active = well fitted curve in the direction sought with a large enough effect; inconclusive = small, poorly fitted or top-dose-only effect, or another doubt; inactive = no such curve, though single readings can be large; an effect the other way counts as inactive or inconclusive. Potency is the fitted concentration of half-maximal effect.

SMILES	PLK1 PBD inh	G9a inh	BAZ2B block	JMJD2A Tudor inh	HP1b chromo inh	Sfp PPTase inh
Cn1c(=O)c2c(ncn2CC(=O)Nc2cc(Cl)cc(Cl)c2)n(C)c1=O	.	-27.1%[59 µM]	16.7%	-10.1%	30.6%	.
Cc1ccc(-n2c(=S)[nH]c3nc4c(cc3c2=O)COC(C)(C)C4)cc1	-5.7%	13.8%[59 µM]	-6.2%	-0.7%	41.1%	26.0%
Cc1ccc(C(=O)NC(=S)NCC2CCCO2)cc1Br (stereo not given)	0.7%	44.7µM*	?	-19.4%	5.9%	-1.4%
O=C(C1CCN(C2CC(=O)N(c3ccc(F)cc3)C2=O)CC1)N1CCOCC1 (stereo not given)	-12.1%	?	-3.3%	?	30.7%	-13.8%
Cc1ccc(Cl)cc1N1CCN(C(=O)c2ccc(NC(=O)c3nsc4ccccc34)cc2)CC1	.	-1.3%[59 µM]	0.3%	-17.2%	14.6%[57 µM]	.
CCn1c(-c2csc(-c3ccccc3)n2)n[nH]c1=S	-16.5%	1.41µM*	-31.9%	-27.6%	59.8%	-1.0%
Nc1cccc2c1C(=O)c1ccc(Cl)cc1C2=O	?	.	.	14.1µM*	?	.
COc1ccc(Cn2c(=S)[nH]c3ccccc3c2=O)cc1	-1.1%	23.0%	2.8%	2.0%	41.0%	13.9%
CCC(c1nnc(SCC(=O)NCCc2ccc(Cl)cc2Cl)o1)N(C)C (stereo not given)	26.7µM*	39.8µM*	-3.7%	-11.0%	11.2%	?
COCCNC(=O)C1(C)CCCN(Cc2cc(-c3ccccc3)n(C)n2)C1 (stereo not given)	3.0%	.	.	.	.	.
O=c1cc(-c2cc(O)c(O)c([C@@H]3O[C@H](CO)[C@@H](O)[C@H](O)[C@H]3O)c2)oc2cc(O[C@@H]3O[C@H](CO)[C@@H](O)[C@H](O)[C@H]3O)cc(O)c12	.	.	.	.	.	-8.3%
COc1ccc(CCN2C(=O)CCC2(C)c2nnnn2Cc2ccccc2)cc1OC (stereo not given)	-5.1%	.	.	.	.	.
CCOC(=O)c1nn(-c2ccc(OC)cc2)c(=O)c2c(NC(=O)Cc3ccccc3)scc12	.	.	.	-12.3%	.	.
COc1ccc(NC(=O)CSc2nncc3ccccc23)cc1	3.7%	7.0%	3.3%	-14.3%	53.7%	-2.1%
CC(NC(=O)CCCCCNC(=O)N1CCn2c1nc1ccccc12)c1ccccc1 (stereo not given)	-6.4%	22.6%	-10.6%	-14.4%	32.1%	-2.4%
CC1(C(=O)NS(=O)(=O)Cc2cccc(Cl)c2)CCN1C(=O)Cc1cccs1 (stereo not given)	2.1%	.	.	.	.	.
Cc1ccccc1NC(=S)NCc1ccc2[nH]c3c(c2c1)CCCC3	-23.7%	39.8µM*	39.8µM*	39.8µM*	?	5.3%
O=[N+]([O-])c1ccc(/C=N/n2c(COc3ccccc3)n[nH]c2=S)cc1	?	?	?	79.4µM*	-15.8%	-11.4%
COc1ccc(Cl)cc1-c1nc(SCC(=O)N(C)C)n[nH]1	-2.2%	-3.3%	13.0%	-22.1%	27.5%	17.9%
CC(C)NC(=O)[C@H]1C[C@@H]1[C@H](NC(=O)OCc1ccccc1)c1ccccc1	.	.	.	.	.	0.2%
NS(=O)(=O)c1ccc(NC(=O)CCCCC(=O)Nc2ccc(S(N)(=O)=O)cc2)cc1	-9.7%	8.6%	-3.2%	89.1µM*	63.3%	1.4%
Cc1ccc(NC(=O)CSc2ncccc2C(=O)Oc2cccc([N+](=O)[O-])c2)cc1Cl	-1.9%	50.1µM*	-8.2%	-25.7%	22.8%	?
O=C(CSc1nc(=O)n(Cc2ccncc2)c2c1CCC2)Nc1cccc(F)c1	.	32.0%[59 µM]	-4.5%	-11.0%	33.5%	.
COC(=O)Cn1c(=O)c(=O)n(CC(=O)OC)c2ccccc21	?	15.0%[59 µM]	-31.2%	-31.1%	-8.4%	17.1%
COc1ccc(C(=O)COC(=O)/C=C/c2ccccc2)cc1	3.2%	51.9%	2.5%	0.0%	34.6%	17.7%
SMILES	PLK1 PBD inh	G9a inh	BAZ2B block	JMJD2A Tudor inh	HP1b chromo inh	Sfp PPTase inh
O=C(NC(=S)NC1CCCCC1)c1ccccc1[N+](=O)[O-]	-12.5%	-10.3%[12.7 µM]	?	?	14.3%	1.5%
COc1ccc(CCNC(=O)C(=O)NCC(c2cccnc2)N2CCN(c3ccccc3)CC2)cc1 (stereo not given)	.	-27.5%[59 µM]	-37.3%	-16.1%	46.1%	.
Cc1cc(C)n2nc(SCC(=O)c3cc(C)n(-c4cc(C)on4)c3C)nc2n1	-5.6%	50.1µM*	?	-14.7%	3.8%	?
Cc1ccc(C(=O)COC(=O)C(Cc2c[nH]c3ccccc23)NC(=O)c2ccc(C(C)(C)C)cc2)cc1 (stereo not given)	.	?	-9.4%	-31.4%	6.0%	.
Cc1cccc2cc(C(c3nnnn3Cc3ccc4c(c3)OCO4)N3CCCC3)c(=O)[nH]c12 (stereo not given)	-10.2%	17.8µM*	-9.4%	-4.5%	26.9%	56.2µM*
CCOc1ccc(CN2C(=O)c3ccccc3Sc3ccc(C(=O)NCCCN4CCOCC4)cc32)cc1	-10.8%	-37.2%[59 µM]	79.4µM*	-33.3%	-4.4%	-26.7%
CCNC(=O)COn1c(SCC(=O)NCC)nc2ccccc2c1=O	-4.8%	?	-0.3%	5.4%	34.8%	-5.5%
COc1ccc2c(c1)c1ncnc(N3CCN(Cc4ccc5c(c4)OCO5)CC3)c1n2C	.	-43.0%[59 µM]	0.3%	.	.	-1.7%
c1coc(CSSCc2ccco2)c1	11.9µM*	20.2%[2.33 µM]	-4.0%	56.2µM*	?	.
O=C(Nc1ccc(Oc2ccccc2)cc1)c1ccc(F)c(S(=O)(=O)N2CCN(c3cccc(Cl)c3)CC2)c1	.	-2.3%[59 µM]	-3.8%	-10.7%	13.6%	.
CC(CN1CCCCC1)OC(=O)COc1ccc(Cl)cc1 (stereo not given)	23.8µM*	.	9.7%	?	17.5%	7.8%
CCn1cc(CNC(=O)C2CCC(=O)N(Cc3ccc(Cl)cc3)C2)cn1 (stereo not given)	-16.3%	0.0%[0.0925 µM]	-1.7%	-5.5%	17.8%	13.2%
CCc1cc(=O)oc2cc(C)c(CN3CCCC3)c(O)c12	?	44.7µM*	17.8µM*	20µM*	-50.9%	89.1µM*
COc1ccc(CCNC(=O)c2ccc3c(c2)N(Cc2ccc(F)cc2)CCS3)cc1OC	29.9µM*	?	-30.1%	?	-31.1%[57 µM]	-10.2%
COc1ccccc1OCCC(=O)OCC(=O)c1c(N)n(C)c(=O)n(C)c1=O	-5.5%	50.1µM*	?	-21.7%	35.3%	6.2%
Cn1nc(-c2ccccc2)c(C(=O)NC(C(=O)O)c2ccccc2)c1Cl (stereo not given)	-17.9%	.	50.1µM*	-11.9%	23.3%	1.0%
